Data published in PubChem BioAssay (NCATS).
Values joined by “and” are separate entries in the source; they are usually repeats but may differ in a detail not shown here. Equal values may be shown once. Records with an inconclusive call do not appear. Where a call stands in place of a potency, no number is given. Values without a mark were called inactive. Active and inactive are the calls of the source. Calls follow the shape of the dose curve; as a rule, active = well fitted cell-killing curve with a large enough effect; inconclusive = small, poorly fitted or top-dose-only effect, or effect the other way; inactive = no such curve, though single readings can be large or run the other way. Where a SMILES comes first, the peptide text is derived from it. [ ]: non-standard residue; d: D form. pGlu = O=C1CC[C@@H](C(=O)O)N1

Test: Viability qHTS for spleen associated tyrosine kinase inhibitor (SYKi) drug resistant MV4-11 cells (AID 1963824); also: nearly all actives have a fitted effect of over 35% in size
Conditions: SYKi-resistant MV4-11 viability, CellTiter-Glo, 72 h; series mostly up to 45 µM
Source text: Department of Medicine, Hematology/Oncology
University Hospital Frankfurt, Germany.
Trials have shown promising clinical activity of the selective SYK inhibitor entospletinib in patients with high expressing HOXA9/MEIS1 acute leukemias. As the development of resistance mechanisms is a common problem in the use of targeted drugs, we performed a chemical library screen to identify drug sensitivities in SYK inhibitor resistant AML cells. […] Glucocorticoids are potent immunosuppressants which work in part by inhibiting the transcription of cytokine genes.
Described herein is a viability screen to look for activity in the SYK inhibitor drug resistant cell line against four NCATS compound libraries (MIPE 5.0, NPC, NPACT, and Kinase) totaling 11372 compounds. Active hits were reacquired for confirmation and further secondary assay testing.
SEQUENCE No. (e.g., 1, 2, 3, etc.); […] (e.g., Cells, Incubation, Reagent, etc.); VALUE; DESCRIPTION.
1; Media; 2uL; white, solid-bottom Corning assay plate.
2; Compounds; 23nL; Echo acoustic dispenser.
3; Cell; 5uL; 500 cells per well.
4: Incubation; 72hr; 37 C, 5% CO2, 95% humidity.
5; Reagent; 3uL; CellTiter-Glo reagent (Promega).
6; Incubation; 10min; room temperature.
7; Detection; Luminescence; ViewLux plate reader (PerkinElmer).
NOTES (numbers refer to Sequence numbers above
1. Quantitative high-throughput screening (qHTS) of small molecule compounds was conducted on drug resistant SYKi MV4-11 cell line.
2. Twenty-three nanoliter of small molecule compounds were added to each assay plates using the Echo acoustic dispenser (Beckman Coulter).
3. Cells were seeded into the assay plates at a final density of 500 cells in 5uL of media per well using the Multidrop Combi dispenser.
4. Plates were covered with stainless steel gasketed lids and incubated for 72 hours at standard cell culture conditions.
5. Viability was assessed by adding 3uL of CellTiter-Glo detection reagent (Promega).
6. Plates were covered with gasket lids and incubated for 10 minutes at room temperature.
7. Luminescence was measured on a ViewLux plate reader (PerkinElmer).
Potency is read from the fitted curve at half-maximal effect.

SMILES	Potency	viability, % of control
Cn1c([N+](=O)[O-])cnc1COC(N)=O	inactive	–
CSCC[C@H](NC(=O)[C@H](CCSC)NC(=O)CNC(=O)[C@H](Cc1ccc(O)cc1)NC(=O)[C@H](Cc1ccccc1)NC(=O)[C@H](CCCN=C(N)N)NC(=O)[C@H](CC(=O)O)NC(=O)[C@@H]1CCCN1C(=O)[C@H](CC(=O)O)NC(=O)[C@@H]1CCCN1C(=O)[C@@H]1CCCN1C(=O)[C@@H](N)CC(=O)O)C(N)=O	inactive	–
COc1c(C)c(OCC(O)C(C)(C)O)cc2c1COC2=O (stereo not given)	inactive	–
C[C@H]1CNCCCN1S(=O)(=O)c1cccc2cncc(F)c12	inactive	–
COC1CC(O[C@H]2CC[C@@]3(C)C(=CC[C@]4(O)C3[C@H](O)[C@@H](O)[C@]3(C)[C@@H]([C@H](C)O)CC[C@@]34O)C2)OC(C)C1OC1CC(OC)C(OC2CC(OC)C(OC3OC(C)C(OC4OC(CO)C(O)C(O)C4O)C(OC)C3O)C(C)O2)C(C)O1 (stereo not given in full)	–	76.2% [at 9.25 µM]
CCNC(=O)[C@@H]1CCCN1C(=O)[C@H](CCCN=C(N)N)NC(=O)[C@H](CC(C)C)NC(=O)CNC(=O)[C@H](Cc1ccc(O)cc1)NC(=O)[C@H](CO)NC(=O)[C@H](Cc1c[nH]c2ccccc12)NC(=O)[C@H](Cc1cnc[nH]1)NC(=O)[C@@H]1CCC(=O)N1 ([pGlu]HWSYGLRP-NHEt)	inactive	–
CC(=O)OC[C@@]12[C@@H](OC(C)=O)C[C@@H](C)[C@](C)([C@@H]3C[C@H]4C=CO[C@H]4O3)[C@H]1CCC[C@]21CO1	inactive	–
COc1cc2nccc(Oc3ccc(NC(=O)C4(C(=O)Nc5ccc(F)cc5)CC4)cc3)c2cc1OC	0.0093 µM (active)	–
CC(=O)Nc1cc(Oc2ccc3c(nc(Nc4ccc(F)cc4F)n3C)c2C)ccn1	1.66 µM (active)	–
CC(=O)C1=C(O)C=C2Oc3c(C(C)=O)c(O)c(C)c(O)c3[C@]2(C)C1=O	inactive	–
O=C(/C=C/c1ccc(CN(CCO)CCc2c[nH]c3ccccc23)cc1)NO	0.059 µM (active)	–
CCCNC(C)C(=O)Nc1c(C)csc1C(=O)OC (stereo not given)	inactive	–
C=CC(=O)Nc1cc(Nc2ncc(Cl)c(-c3c[nH]c4ccccc34)n2)c(OC)cc1N(C)CCN(C)C	0.0146 µM (active)	–
CCN(CC)C(=O)/C(C#N)=C/c1cc(O)c(O)c([N+](=O)[O-])c1	16.8 µM (active)	–
Cc1cc(C(C)(C)C)c(O)c(C)c1CC1=NCCN1	inactive	–
CCCCCCCC(=O)OCC(COC(=O)CCCCCCC)OC(=O)CCCCCCC	inactive	–
CCC[C@H](N[C@@H](C)C(=O)N1[C@H](C(=O)O)C[C@@H]2CCCC[C@@H]21)C(=O)O	inactive	–
O=C(CC(c1ccccc1)c1ccccc1)N1CCN(C(c2ccccc2)c2ccccc2)CC1	10.3 µM (active)	–
Cc1ncc(NC(=O)c2cccc(C(F)(F)F)c2)cc1-c1cnc(OC2CCOCC2)c(N2CCOCC2)c1	5.9 µM (active)	–
Clc1ccc(Nc2nnc(Cc3ccncc3)c3ccccc23)cc1	10.6 µM (active)	–

SMILES	Potency	viability, % of control
CN(CCOc1ccc(CC2SC(=O)NC2=O)cc1)c1ccccn1 (stereo not given)	13.3 µM (active)	–
CCCCC(CC)COC(=O)/C=C/c1ccc(OC)cc1 (stereo not given)	inactive	–
COc1ccccc1-c1c[nH]c2ncc(-c3cncc(C(=O)N(C)C)c3)cc12	1.84 µM (active)	–
Cc1ccccc1N=Nc1ccc(N=Nc2c(O)ccc3ccccc23)c(C)c1	inactive	–
C=C1C(=O)OC2CC3(C)C(O)C(=O)C=C(C)C3CC12 (stereo not given)	7.31 µM (active)	–
C=C(C)[C@@H]1CC[C@]2(C(=O)O)CC[C@]3(C)[C@H](CC[C@@H]4[C@@]5(C)CC[C@H](O)C(C)(C)[C@@H]5CC[C@]43C)[C@@H]12	2.95 µM (active)	–
Nc1n[nH]c(N)c1N=Nc1ccc(O)cc1	6.51 µM (active)	–
CNC(=O)c1cccc(-c2ccc3c(N4CCOC[C@@H]4C)nc(N4CCOC[C@@H]4C)nc3n2)c1	291 nM (active) and 580 nM (active) and 417 nM (active)	–
C=C1CCCC2(C)CCC(C(C)(C)OC3OC(C)C(O)C(O)C3OC(=O)/C(C)=C\C)CC12 (stereo not given)	8.93 µM (active)	–
C=C1C2CCC3CC2(CC(O)C2(O)C1CC(OC1OC(CO)C(O)C(O)C1O)C2(C)C)CC3(C)O (stereo not given)	inactive	–
COC(=O)[C@@H](N)Cc1ccc(O)c(O)c1	inactive	–
Cc1ccc(C)c(NC(=O)CNS(=O)(=O)c2ccc3[nH]c(=O)oc3c2)c1	inactive	–
C=CC(=O)N1CCCN(c2cc(NCCC(=O)O)nc(-c3ccccn3)n2)CC1	inactive	–
COc1cc(CCCO)ccc1O[C@@H]1O[C@H](CO)[C@@H](O)[C@H](O)[C@H]1O	inactive	–
CC1C(O)C(O)C2C(C(=O)OCCc3ccc(O)cc3)=COC(O[C@@H]3O[C@H](CO)[C@@H](O)[C@H](O)[C@H]3O)C12 (stereo not given in full)	inactive	–
Cc1cc(C)cc(OCC2CNC(=O)O2)c1 (stereo not given)	inactive	–
C=C[C@H]1[C@H](O[C@@H]2O[C@H](CO)[C@@H](O)[C@H](O)[C@H]2O)OC=C(C(=O)OC)[C@H]1C[C@@H]1N[C@H](C(=O)O)Cc2c1[nH]c1ccccc21	inactive	–
NC(=O)c1cccc(-c2cc(Nc3ccc(OC(F)(F)F)cc3)ncn2)c1	9.2 µM (active) and 5.9 µM (active)	–
COc1ccc2c(c1)CC[C@@H]1[C@@H]2CC[C@]2(C)[C@@H](NCCCCCCN3C(=O)C=CC3=O)CC[C@@H]12	5.25 µM (active)	–
Nc1ncnc2c1nc(Cl)n2[C@@H]1O[C@H](CO)[C@@H](O)[C@@H]1O	2.95 µM (active)	–
